The nature of experiment [1]: binders of probe aFSTL3 on microarray, primary screen, stem cell growth factor project, biochemical, small-molecule microarray, fluorescence 635/667 (AID 1064).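 Note: measures binding of the biotinylated anti-FSTL3 antibody to printed compounds.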 The conditions noted are these: higher = more signal.
Experiment [2] is described as follows: binders from COS7 lysate, DM2A8 probe, primary screen, torsin A project, cell lysate, small-molecule microarray, fluorescence 635/667 (AID 1065). The settings on record: higher = more signal, COS7 lysate expressing mutant human TOR1A.
Experiment [3] can be described thus: binders of probe aFGF2 on microarray, primary screen, stem cell growth factor project, biochemical, small-molecule microarray, fluorescence 635/667 (AID 1067).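 Note: measures binding of biotinylated aFGF2 protein to printed compounds on slides; z-score merges feature fluorescence and signal-to-noise across triplicate slides.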 The settings on record: higher = more signal.
A short description of experiment [4]: binders of probe aFGF10 on microarray, primary screen, stem cell growth factor project, biochemical, small-molecule microarray, fluorescence 635/667 (AID 1071).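 Note: score merges 667 nm spot intensity and signal to noise from triplicate slides.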 The conditions noted are these: higher = more signal.
For experiment [5], the target named is Neurogenic locus notch homolog protein 2 (Homo sapiens) (UniProt Q04721). Put plainly: Notch2 binders on small-molecule microarrays, primary screen, biochemical, small-molecule microarray, 635 nm fluorescence, stem cell growth factors (AID 1073). The conditions noted are these: Notch2 binding, higher = more signal.
Experiment [6] concerns the target Pro-neuregulin-1, membrane-bound isoform (Homo sapiens) (UniProt Q02297). Put plainly: NRG1 binders on small-molecule microarrays, primary screen, psychiatric disease protein project, biochemical, small-molecule microarray, fluorescence 635/667 (AID 1075).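 Note: score combines 667 nm spot fluorescence with signal to noise.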 The conditions noted are these: NRG1 binding, 635 nm fluorescence, higher = more signal.
In experiment [7] the test system is Neuregulin-1 EGF-like domain. Description: binders of neuregulin-1 EGF-like domain, primary screen, biochemical, small-molecule microarray, 635 nm fluorescence (AID 1081).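 Note: binding of the protein to compounds printed on small-molecule microarray slides.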 The conditions noted are these: small-molecule microarray binding, higher = more signal.
Experiment [8] is described as follows: FRG1 promoter luciferase signal modulators, primary screen, FRG1 inhibition for FSHD, cell-based, C2C12 myotubes, firefly/Renilla luciferase, luminescence (AID 1084). The conditions noted are these: higher = more signal, called active from +8 up or from −8 down.
Experiment [9] can be described thus: binders of probe aFST on microarray, primary screen, stem cell growth factor project, biochemical, small-molecule microarray, fluorescence 635/667 (AID 1086).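 Note: score merges 667 nm fluorescence with signal-to-noise of each printed compound spot.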 The settings on record: higher = more signal.
Experiment [10] is described as follows: binders of probe aHhip on microarray, primary screen, stem cell growth factor project, biochemical, small-molecule microarray, fluorescence 635/667 (AID 1087).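 Note: score merges spot fluorescence at 667nm with spot signal to noise ratio.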 The settings on record: higher = more signal.
Experiment [11] has as its system PRMT1 (protein arginine N-methyltransferase 1). Put plainly: PRMT1 binders on small-molecule microarrays, primary screen, biochemical, small-molecule microarray, 635 nm fluorescence (AID 1088).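 Note: binding of Prmt1 protein to compounds spotted on small-molecule microarray slides.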 The settings on record: small-molecule microarray binding, higher = more signal.
The nature of experiment [12]: yeast growth modulation, basal conditions, primary screen, YJM789 clinical isolate, OD600, 24 h (AID 1089).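 Note: growth of clinical yeast isolate S. cerevisiae YJM 789 seeded 1000 cells per well; test concentration not given here.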 The conditions noted are these: S. cerevisiae YJM789 growth, higher = more signal, called active from +8 up or from −8 down.
Experiment [13] can be described thus: fission yeast growth modulation, primary screen, strain 972, OD600, 24 h, no modulator (AID 1090).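 Note: basal condition with compound alone and no growth modifier present; test concentration not given here.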 The conditions noted are these: S. pombe 972 growth, higher = more signal, called active from +8 up or from −8 down.
Experiment [14] can be described thus: S. cerevisiae growth modulation with rapamycin, primary screen, strain BY4716, OD600, 96 h (AID 1091). Note: test concentration not given here. The conditions noted are these: higher = more signal, called active from +8 up or from −8 down.
In experiment [15] the target is Torsin-1A-interacting protein 2 (Homo sapiens) (UniProt Q8NFQ8). Description: LULL1 binders on small-molecule microarray, primary screen, cell lysate, human LULL1 lysate, 635/667 nm fluorescence (AID 1092).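 Note: score merges per-feature 667 nm fluorescence with signal-to-noise.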 The settings on record: hLULL1 lysate binding, 635 nm fluorescence, higher = more signal.
Experiment [16] in a line: E. coli growth modulation, two-sided OD650, primary screen, E. coli filamentation project, strain DRC41, 24 h (AID 1093).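 Note: MC1000 strain lacking acrAB efflux and sulA so SOS filamentation is blocked; test concentration not given here.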 The settings on record: OD650, 24 h, higher = more signal, called active from +8 up or from −8 down.
A short description of experiment [17]: small-molecule microarray binders of probe aLefty2, primary screen, biochemical, biotinylated probe, 635/667 nm fluorescence (AID 1094).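 Note: score merges spot fluorescence near 667 nm with spot signal-to-noise ratio.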 The conditions noted are these: higher = more signal.
Experiment [18] has as its system Noggin (protein binding on small-molecule microarray). Put plainly: Noggin binders on small-molecule microarray, primary screen, biochemical, 635/667 nm fluorescence (AID 1095).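 Note: score merges 667 nm feature fluorescence with signal to noise over triplicate slides.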 The settings on record: 635 nm fluorescence, higher = more signal.
The target in experiment [19] is Neurogenic locus notch homolog protein 3 (Homo sapiens) (UniProt Q9UM47). Put plainly: NOTCH3 binders on small-molecule microarray, primary screen, biochemical, 635/667 nm fluorescence (AID 1096). The conditions noted are these: NOTCH3 binding, 635 nm fluorescence, higher = more signal.
Experiment [20] is described as follows: small-molecule microarray binders of probe aEGFR, primary screen, biochemical, biotinylated probe, 635/667 nm fluorescence (AID 1097).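 Note: probe is a biotinylated anti-EGFR antibody binding compounds printed on slides; score combines fluorescence near 667 nm and signal to noise of each spot.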 The conditions noted are these: higher = more signal.

Calls of active or inactive are those of the source.

Sequence of Neurogenic locus notch homolog protein 3 (Homo sapiens) (Q9UM47 whole entry, looked up): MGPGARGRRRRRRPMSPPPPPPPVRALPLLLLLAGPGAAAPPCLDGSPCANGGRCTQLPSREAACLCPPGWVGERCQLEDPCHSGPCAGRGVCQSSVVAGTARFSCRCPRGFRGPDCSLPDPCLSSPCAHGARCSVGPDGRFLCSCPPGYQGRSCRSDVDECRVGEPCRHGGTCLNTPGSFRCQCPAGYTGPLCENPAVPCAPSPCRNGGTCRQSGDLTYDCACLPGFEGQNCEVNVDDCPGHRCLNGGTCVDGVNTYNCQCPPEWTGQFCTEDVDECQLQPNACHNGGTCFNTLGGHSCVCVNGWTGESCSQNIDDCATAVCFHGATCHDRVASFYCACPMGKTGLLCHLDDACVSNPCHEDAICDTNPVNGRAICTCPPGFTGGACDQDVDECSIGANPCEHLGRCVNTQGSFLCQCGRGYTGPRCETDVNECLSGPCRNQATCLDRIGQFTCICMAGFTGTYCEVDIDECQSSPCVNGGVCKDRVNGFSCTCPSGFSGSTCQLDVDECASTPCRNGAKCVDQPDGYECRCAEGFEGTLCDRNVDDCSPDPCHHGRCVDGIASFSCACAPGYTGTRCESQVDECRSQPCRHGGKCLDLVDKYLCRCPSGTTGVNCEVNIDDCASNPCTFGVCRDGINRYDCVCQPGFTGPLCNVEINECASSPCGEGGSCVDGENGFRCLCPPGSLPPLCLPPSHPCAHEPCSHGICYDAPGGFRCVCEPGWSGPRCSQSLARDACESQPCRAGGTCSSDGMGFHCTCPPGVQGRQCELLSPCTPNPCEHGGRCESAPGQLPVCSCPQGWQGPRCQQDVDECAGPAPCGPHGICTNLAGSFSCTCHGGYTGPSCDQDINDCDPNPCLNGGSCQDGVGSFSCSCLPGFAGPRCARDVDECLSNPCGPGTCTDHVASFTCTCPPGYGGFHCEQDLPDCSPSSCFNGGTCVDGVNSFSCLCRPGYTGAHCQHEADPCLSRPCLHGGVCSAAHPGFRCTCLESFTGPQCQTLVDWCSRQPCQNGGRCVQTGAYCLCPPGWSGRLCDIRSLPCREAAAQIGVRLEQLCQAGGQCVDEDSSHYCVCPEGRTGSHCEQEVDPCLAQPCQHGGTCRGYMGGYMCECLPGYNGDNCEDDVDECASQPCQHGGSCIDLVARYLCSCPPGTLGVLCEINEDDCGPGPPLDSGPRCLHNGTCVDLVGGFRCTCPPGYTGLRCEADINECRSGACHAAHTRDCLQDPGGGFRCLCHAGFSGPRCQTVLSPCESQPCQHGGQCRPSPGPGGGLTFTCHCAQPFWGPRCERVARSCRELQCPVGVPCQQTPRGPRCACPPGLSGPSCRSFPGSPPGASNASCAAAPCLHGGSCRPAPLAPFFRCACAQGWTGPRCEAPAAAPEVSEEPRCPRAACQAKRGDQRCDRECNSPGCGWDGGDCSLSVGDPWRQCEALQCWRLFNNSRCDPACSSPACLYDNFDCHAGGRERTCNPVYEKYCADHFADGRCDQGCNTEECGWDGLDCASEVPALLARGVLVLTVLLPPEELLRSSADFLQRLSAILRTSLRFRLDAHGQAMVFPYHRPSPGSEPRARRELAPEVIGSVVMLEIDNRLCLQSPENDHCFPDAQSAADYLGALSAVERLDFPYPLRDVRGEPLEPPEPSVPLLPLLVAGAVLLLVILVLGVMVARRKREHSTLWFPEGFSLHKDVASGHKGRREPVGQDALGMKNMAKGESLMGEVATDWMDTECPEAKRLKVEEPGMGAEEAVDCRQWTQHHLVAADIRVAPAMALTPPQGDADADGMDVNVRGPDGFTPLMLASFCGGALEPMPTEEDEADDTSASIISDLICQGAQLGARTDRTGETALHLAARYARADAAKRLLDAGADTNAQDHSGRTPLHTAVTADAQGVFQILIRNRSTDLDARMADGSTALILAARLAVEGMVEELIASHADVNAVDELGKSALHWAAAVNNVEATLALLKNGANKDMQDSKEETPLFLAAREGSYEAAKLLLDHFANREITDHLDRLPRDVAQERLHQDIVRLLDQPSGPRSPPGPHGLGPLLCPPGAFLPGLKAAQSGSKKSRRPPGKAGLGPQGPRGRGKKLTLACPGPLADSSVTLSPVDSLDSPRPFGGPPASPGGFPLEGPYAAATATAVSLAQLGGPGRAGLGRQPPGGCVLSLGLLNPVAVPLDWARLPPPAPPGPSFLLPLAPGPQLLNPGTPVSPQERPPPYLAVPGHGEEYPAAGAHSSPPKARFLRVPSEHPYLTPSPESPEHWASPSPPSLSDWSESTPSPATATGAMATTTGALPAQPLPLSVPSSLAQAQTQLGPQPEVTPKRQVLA
Sequence of Neurogenic locus notch homolog protein 2 (Homo sapiens) (Q04721 whole entry, looked up, canonical isoform): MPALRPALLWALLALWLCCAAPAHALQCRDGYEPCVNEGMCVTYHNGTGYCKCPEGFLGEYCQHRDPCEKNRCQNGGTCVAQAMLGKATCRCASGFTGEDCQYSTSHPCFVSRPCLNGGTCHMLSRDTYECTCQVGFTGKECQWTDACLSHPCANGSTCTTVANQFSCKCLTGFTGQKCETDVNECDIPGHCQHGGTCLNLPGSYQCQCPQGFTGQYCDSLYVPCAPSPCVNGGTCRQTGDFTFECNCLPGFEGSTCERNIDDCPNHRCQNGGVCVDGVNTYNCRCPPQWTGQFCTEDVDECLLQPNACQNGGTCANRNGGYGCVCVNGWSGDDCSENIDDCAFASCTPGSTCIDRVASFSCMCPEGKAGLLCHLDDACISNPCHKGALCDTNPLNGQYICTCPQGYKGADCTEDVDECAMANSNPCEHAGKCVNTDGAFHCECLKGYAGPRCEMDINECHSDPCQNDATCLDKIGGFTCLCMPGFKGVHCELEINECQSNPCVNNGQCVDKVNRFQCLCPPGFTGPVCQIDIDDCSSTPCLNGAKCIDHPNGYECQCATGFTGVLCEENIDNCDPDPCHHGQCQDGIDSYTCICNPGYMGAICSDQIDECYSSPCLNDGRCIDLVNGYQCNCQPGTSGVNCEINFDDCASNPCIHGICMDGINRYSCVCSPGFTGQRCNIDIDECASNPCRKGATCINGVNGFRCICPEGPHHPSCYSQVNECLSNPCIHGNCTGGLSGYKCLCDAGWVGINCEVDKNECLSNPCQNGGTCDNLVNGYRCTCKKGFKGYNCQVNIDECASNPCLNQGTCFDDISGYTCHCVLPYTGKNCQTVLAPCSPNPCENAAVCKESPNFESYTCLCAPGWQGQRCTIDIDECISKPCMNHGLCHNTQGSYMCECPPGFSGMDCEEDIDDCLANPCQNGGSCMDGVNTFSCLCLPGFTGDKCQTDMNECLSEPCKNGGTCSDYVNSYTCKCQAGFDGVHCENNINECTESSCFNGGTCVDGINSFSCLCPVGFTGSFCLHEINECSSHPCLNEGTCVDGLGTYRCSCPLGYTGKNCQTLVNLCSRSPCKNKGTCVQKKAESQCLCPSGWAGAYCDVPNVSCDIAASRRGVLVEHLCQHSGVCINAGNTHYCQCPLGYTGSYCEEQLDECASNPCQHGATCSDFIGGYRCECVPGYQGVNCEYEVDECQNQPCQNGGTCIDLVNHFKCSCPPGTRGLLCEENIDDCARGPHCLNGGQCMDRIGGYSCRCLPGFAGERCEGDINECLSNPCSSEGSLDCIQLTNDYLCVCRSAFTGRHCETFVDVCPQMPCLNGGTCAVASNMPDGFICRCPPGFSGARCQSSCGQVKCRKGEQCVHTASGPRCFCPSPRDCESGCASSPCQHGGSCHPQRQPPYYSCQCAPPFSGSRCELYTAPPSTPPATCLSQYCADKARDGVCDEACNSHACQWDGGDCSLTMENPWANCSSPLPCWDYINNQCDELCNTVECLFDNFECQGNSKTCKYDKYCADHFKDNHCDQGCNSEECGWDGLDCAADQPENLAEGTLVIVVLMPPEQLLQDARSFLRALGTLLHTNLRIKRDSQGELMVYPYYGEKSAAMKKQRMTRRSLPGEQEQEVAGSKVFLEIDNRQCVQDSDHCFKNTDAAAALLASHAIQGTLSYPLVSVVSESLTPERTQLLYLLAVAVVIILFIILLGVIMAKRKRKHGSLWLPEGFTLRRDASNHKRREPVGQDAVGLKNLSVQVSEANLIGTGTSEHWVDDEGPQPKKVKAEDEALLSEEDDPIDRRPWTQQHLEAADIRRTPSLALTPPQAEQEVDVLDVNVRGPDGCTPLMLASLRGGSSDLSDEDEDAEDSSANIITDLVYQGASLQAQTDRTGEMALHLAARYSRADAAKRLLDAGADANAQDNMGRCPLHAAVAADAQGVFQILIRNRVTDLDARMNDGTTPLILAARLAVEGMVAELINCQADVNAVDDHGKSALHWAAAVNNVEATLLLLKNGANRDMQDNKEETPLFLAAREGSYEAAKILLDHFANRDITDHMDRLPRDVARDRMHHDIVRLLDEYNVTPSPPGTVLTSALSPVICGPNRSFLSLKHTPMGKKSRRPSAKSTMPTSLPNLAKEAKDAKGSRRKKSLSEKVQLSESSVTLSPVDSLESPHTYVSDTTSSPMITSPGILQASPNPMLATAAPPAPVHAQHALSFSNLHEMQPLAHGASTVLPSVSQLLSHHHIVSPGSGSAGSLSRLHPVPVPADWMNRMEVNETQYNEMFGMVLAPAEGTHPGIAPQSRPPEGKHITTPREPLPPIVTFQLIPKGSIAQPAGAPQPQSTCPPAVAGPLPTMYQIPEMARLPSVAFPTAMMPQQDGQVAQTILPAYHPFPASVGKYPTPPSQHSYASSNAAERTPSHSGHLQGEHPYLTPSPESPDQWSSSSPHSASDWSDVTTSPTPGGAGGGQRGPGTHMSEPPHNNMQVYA

Turning to `COc1ccc([Si](C)(C)[C@H]2[C@H](CC(=O)N3Cc4ccccc4C[C@H]3CO)O[C@@]3(C(=O)N(Cc4cccc(N5CCC5=O)c4)c4ccccc43)[C@@H]2C)cc1`, the composite z-score in experiment [1] is -0.26; in [2] it was 0.479; in experiment [3] it was -0.07; in experiment [4], 0.726; in experiment [5], 0.793; in experiment [6], 0.871. The composite z-score in [7] was 1.29; in experiment [9] it was 0.256; in experiment [10], -0.13; in experiment [11], 1.57; in [15] it was 2.26; in [17] it was -0.12. Also, the composite z-score in experiment [18] came out at 0.914; in experiment [19], 1.06; in [20] it was 0.0478. Moreover, the z-score was -2.41 (inactive) in experiment [8]; -0.441 (inactive) in [12]; 0.716 (inactive) in experiment [13]; 1.98 (inactive) in [14]; 0.192 (inactive) in experiment [16].

Take `O=C1O[C@H](c2ccccc2)[C@H](c2ccccc2)N2[C@H]1[C@@H](C(=O)N1CCCCCCC1)[C@]1(C(=O)Nc3ccc(C#CCCO)cc31)[C@H]2c1ccccc1OCCO`: the composite z-score came out at 3.95 in experiment [1]; 2.92 in [2]; 1.08 in experiment [3]; 1.62 in experiment [4]; 1.72 in [5]; 2.85 in experiment [6]. Moreover, the composite z-score is 1.37 in [7]; 3.77 in experiment [9]; 4.26 in experiment [10]; 1.55 in [11]; 5.15 in experiment [15]; 1.96 in experiment [17]. Further, the composite z-score in experiment [18] turned out to be 2.41; in [19], 1.01; in [20], 1.34. Besides, the z-score is -0.851 (inactive) in [8]; 2.09 (inactive) in [12]; -13.6 (active) in [13]; 4.15 (inactive) in [14]; 0.689 (inactive) in experiment [16].

`CC(C)C(O)C1C=CC2C(=O)NC(=O)C2N1Nc1ccc(Cl)cc1Cl` (stereo not given): the composite z-score in [1] was 0.889; in experiment [2], 0.206; in [3], -0.0675; in [4], -0.0108; in experiment [5] it was 0.514; in experiment [6], 1.98. The composite z-score in experiment [7] was 1.16; in experiment [9] it was 0.464; in [10], -0.0645; in experiment [11], 0.119; in experiment [15], 3.18; in experiment [17], 0.112. Also, the composite z-score in experiment [18] is -0.463; in [19], 0.0316; in experiment [20], -0.122. For the same compound, the z-score in [8] is -0.903 (inactive); in [12], 0.376 (inactive); in experiment [13], -0.843 (inactive); in [14], 1.5 (inactive); in experiment [16] it was -0.805 (inactive).

In the case of `CN1C(=O)C2C=CC(C(O)c3ccco3)N(Nc3ccccc3)C2C1=O` (stereo not given), the composite z-score in experiment [1] worked out at 0.034; in [2], 0.438; in experiment [3] it was 0.0772; in experiment [4], 0.321; in experiment [5], 1.06; in [6] it was 1.51. In addition, the composite z-score in experiment [7] is 1.28; in experiment [9], -0.104; in experiment [10] it was -0.0581; in experiment [11], 0.941; in experiment [15], 2.52; in experiment [17], 0.0569. Further, the composite z-score in experiment [18] is 0.139; in experiment [19], 0.275; in experiment [20], -0.0976. Besides, the z-score in experiment [8] is 0.0122 (inactive); in experiment [12], 0.312 (inactive); in experiment [13], 0.899 (inactive); in experiment [14], 1.74 (inactive); in experiment [16] it was -1.37 (inactive).

Take `C[C@H]1NC(=O)[C@@]23C(=O)N[C@@H](Cc4ccccc4)C2[C@H](C)[C@@]2(C)O[C@H]2C3/C=C/C/C=C\CNC(=O)[C@@H]2CCCN2C1=O` (stereo not given in full): the composite z-score in [1] is -0.468; in [2], -0.454; in [3] it was 0.0653; in experiment [4], 0.479; in experiment [5], 0.521; in experiment [6] it was 0.425. For the same compound, the composite z-score in experiment [7] is 0.909; in experiment [9], 0.145; in experiment [10], -0.132; in experiment [11], -0.0905; in experiment [15], 0.697; in experiment [17] it was -0.166. Besides, the composite z-score is 1.15 in [18], 1.01 in experiment [19] and -0.139 in experiment [20]. Also, the z-score in [8] is 0.182 (inactive); in experiment [12], -0.185 (inactive); in [13], -0.769 (inactive); in experiment [14] it was -1.52 (inactive); in [16], 0.1 (inactive).

Values taken from PubChem BioAssay.
